Screen size: about 2,300 compounds; about 550 (24%) were called active. The list is a sample of the results. Entries with a potency or affinity are not part of this list. Unmarked numbers belong to inactive results. No rule for the calls is given here.
Experiment: Vero E6 cell cytotoxicity, dose response, cytotoxicity control for non-replicating M. tuberculosis project, secondary assay (AID 492998);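 also: 100% = vehicle-treated cells and 0% = background wells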
Conditions: series mostly up to 20 µM; viability: at the top concentration

Compound	viability
Cc1ccc(C(=O)O/N=C(\N)c2cccc([N+](=O)[O-])c2)cc1	88.5%
O=C(OCCCOC(=O)c1ccc([N+](=O)[O-])o1)c1ccc([N+](=O)[O-])o1	99.5%
CCOC(=O)C1CCN(CCCSc2ccc(Cl)cc2)CC1	98.9%
Cc1ccc(NC(=O)C2=C(c3ccccc3)S(=O)(=O)CCS2(=O)=O)cc1	94.5%
C/C(=N\NC(=O)COc1ccc(C)cc1Br)c1cc([N+](=O)[O-])cs1	84.7%
C/C(=N\NC(=O)c1cc([N+](=O)[O-])cc([N+](=O)[O-])c1)c1ccco1	97%
O=C(CCN1CCC(c2ccccc2)C1)c1ccccc1 (centres undefined)	97.1%
COC(=O)COc1ccc2c(-c3cccc([N+](=O)[O-])c3)cc(=O)oc2c1	99.4%
CCOC(=O)c1c(NC(=O)COC(=O)c2ccccn2)sc2c1CCC2	97.1%
COc1ccc(-c2nnn(CC(=O)OC3CCCCC3)n2)cc1OC	92.8%
COc1ccc2c(c1)sc(=N)n2C	83.1%
CCOC(=O)C(C)Oc1cc(Cl)c(C=O)cc1OC (centres undefined)	101%
CC1=NN(c2ccccc2)C(=O)C1C(=O)c1ccccc1 (centres undefined)	107%
O=C(OCc1nc2ccccc2s1)c1ccc(Br)o1	98%
COc1ccc(N=Cc2nc(-c3ccccc3)oc2OC(C)=O)cc1	99.7%
Cc1ccc(NC(=O)COC(=O)C(NS(=O)(=O)c2ccc(Cl)cc2)C(C)O)cc1C (centres undefined)	98.9%
C/C(CC(=O)Nc1ccc(C)c(Cl)c1)=N\NC(=O)c1ccco1	84.7%
O=C(Nc1nnc(-c2ccc(Br)cc2)o1)c1ccco1	79.3%
Cc1ccc(-c2nnc(Cc3ccc([N+](=O)[O-])cc3)o2)cc1	104%
O=C(Nc1nnc(-c2ccc(Br)cc2)o1)C1=COCCO1	92.6%
O=C(Nc1nnc(-c2ccccc2Cl)o1)c1ccco1	109%
O=C(Nc1nnc(-c2cc(Cl)ccc2Cl)o1)C1=COCCO1	95.4%
Cc1ccc(C)c(-c2nnc(NC(=O)COc3ccccc3)o2)c1	71.6%
CCc1nnc(NC(=O)CN2CCN(c3ccccc3F)CC2)s1	111%

Compound	viability
CC(C)[C@H]1CN=C2N(C[C@H](C)NC(=O)CCC3CCCCC3)[C@H](Cc3ccc(O)cc3)CN21	93.5%
COc1ccc(C2=Nc3ccccc3OC2)cc1	96.1%
O=C(OCC#CCSc1nnc(-c2ccccc2)o1)c1ccco1	97.8%
Cc1ccnc(NC(=O)COc2ccc3c(c2)CCC3)c1	104%
COCCCNC(=O)COC(=O)c1ccc(-c2nc3ccccc3s2)s1	95%
COc1ccc(C(C)=O)cc1COC(=O)c1ccc2ccccc2n1	106%
CC1Cc2ccccc2N1C(=O)COC(=O)c1ccc(Cl)nc1 (centres undefined)	102%
Cn1c(=O)c2c(=O)cc(NNC(=O)CC#N)[nH]c2n(C)c1=O	110%
COC(=O)COc1ccc(S(=O)(=O)NCc2ccc3c(c2)OCO3)cc1	106%
COc1ccc(NCC(=O)N2CCCC2)cc1Cl	119%
CC1CCc2c(sc3nc(CSc4ncn[nH]4)[nH]c(=O)c23)C1 (centres undefined)	89.9%
CCOC(=O)COc1ccc2c(=O)c(-c3ccccc3)coc2c1	103%
Cc1ccc2c(c1)C(=O)C(=O)N2CCCOc1ccccc1	96.2%
C=CCN1C(=O)C2(NNc3ccccc3O2)c2ccccc21 (centres undefined)	82%
O=C(c1ccccc1)n1c(=O)c(F)cn(COCCBr)c1=O	108%
Cc1cc(C)cc(NC(=O)CCc2ccc(C)o2)c1	97%
CCc1ccc(N=CC2=C(O)CC(c3ccco3)CC2=O)cc1 (centres undefined)	95.6%
C/C(=N/NC(=O)c1ccco1)c1ccc(Br)s1	90.8%
Cc1ccc(/C=C2\SC(=S)N(C3CCS(=O)(=O)C3)C2=O)o1 (centres undefined)	89.5%
COC(=O)c1ccc(CO/N=C/c2ccc(OC)cc2)o1	99.9%
CCOC(=O)COc1ccc(C(=O)NC2CCCCC2)cc1	103%
Cc1nc2ccc(Cl)cc2nc(C)/c1=N\O	88.4%
O=c1c2cc(Cl)ccc2nc(-c2ccccc2Cl)n1O	103%
O=C(Oc1cccc([N+](=O)[O-])c1)c1ccc2c(=O)n3c(nc2c1)CCC3	96.2%

Compound	viability
N/C(=N\OC(=O)c1cccc(Br)c1)c1ccc([N+](=O)[O-])cc1	98.3%
O=c1c2c([N+](=O)[O-])cc([N+](=O)[O-])cc2sn1-c1ccc(Br)cc1	77%
O=[N+]([O-])c1ccc2nc(SCc3cn4cc(Cl)ccc4n3)[nH]c2c1	91.4%
CCOC(=O)c1cn(Cc2cccc(Cl)c2)nn1	97.6%
O=C(O)c1ccccc1C(=O)NNc1ccc(Cl)cc1	104%
CCCCCC1CC(CC(=O)NC(=S)Nc2ccc([N+](=O)[O-])cc2)C(=O)O1 (centres undefined)	104%
Cc1c(Cl)cccc1NC(=O)C1COc2ccccc2O1 (centres undefined)	99.6%
CCOC(=O)NC(=O)COC(=O)CCCSc1nc2ccccc2s1	104%
Cn1ccsc1=NC(=O)c1ccccc1F	97.6%
CCc1ccc(C(=O)NC2CCCCC2)s1	98.3%
Cc1ccc(Sc2ccc(C=C3C(=O)N(C)C(=O)N(C)C3=O)o2)cc1	93%
Cc1cc(C(=O)NNc2cc(Cl)ccc2Cl)no1	94.2%
CC(C)(C)OC(=O)NCCC(=O)Oc1ccc2ccc(=O)oc2c1	93.9%
COC(=O)[C@@H](NC(=O)c1cc(COc2cncc(Cl)c2)on1)c1ccccc1	103%
Cc1ccc(NC(=O)CN(C)CC(=O)Nc2ccc(F)c(Cl)c2)cc1	101%
NCCNc1ccc([N+](=O)[O-])c2cccnc12	96.2%
CCOC(=O)COc1cc([N+](=O)[O-])cc2cccnc12	104%
O=[N+]([O-])c1cnc(Nc2ccc(Cl)cn2)c([N+](=O)[O-])c1	82.3%
O=C1c2cccc3cc([N+](=O)[O-])cc(c23)C(=O)N1c1ccccc1O	91.5%
Fc1ccc(N2CCN(Cc3nnc(-c4ccccc4)o3)CC2)cc1	119%
Cc1occc1-c1nnc(-c2cc([N+](=O)[O-])cc([N+](=O)[O-])c2)o1	90.4%
S=C(Nc1ccc2c(c1)OCO2)Nc1ccc2c(c1)OCO2	83.2%
CCOC(=O)c1cc(-c2csc(COc3ccccc3)n2)on1	102%
CC(=O)N1CCC(=NNC(=O)c2cccs2)CC1	99.7%

Compound	viability
NC1CCN(c2c(F)cc3c(=O)c(C(=O)O)cn(C4CC4)c3c2Cl)C1 (centres undefined)	102%
Cc1ccc2cc3c(nc2c1)OCC3	99.3%
O=C(Nc1nccs1)c1cc2cc(Cl)ccc2oc1=O	109%
O=C(NNc1ccc([N+](=O)[O-])cc1)C1CC2CCCC(C1)C2=O (centres undefined)	101%
COCC(=O)Nc1ccccc1NC(C)=O	94.4%
O=C(OCc1ccc(Cl)c(Cl)c1)c1ccccn1	115%
COC(=O)c1ccc(COC(=O)c2ccccn2)cc1	102%
CCOc1cc(/C=N/NC(=O)c2ccccn2)ccc1OC(=O)c1cccs1	111%
CCOc1ccc(OCc2ccc(C(=O)OCc3ccccn3)o2)cc1	103%
Cc1ccccc1NC(=O)C1COc2ccccc2O1 (centres undefined)	91.7%
O=C(OCc1ccccn1)c1ccc(COc2ccccc2Cl)o1	80.2%
Nc1ccc2cc(Br)ccc2c1	81.7%
N#CC(C(=O)NCc1ccco1)c1nc2ccccc2nc1N1CCOCC1 (centres undefined)	89.9%
Cc1c([N+](=O)[O-])cnc(Sc2ccccc2)c1[N+](=O)[O-]	77.3%
Nc1ncnc(Oc2cccc3cccnc23)c1[N+](=O)[O-]	88.1%
O=C(NNC(=O)c1ccccc1F)c1ccc(-c2ccc(Cl)cc2)o1	100%
Cn1cccc1/C=N/NC(=O)c1ccco1	98%
C=CCNc1nc(C(=O)OCC(=O)c2cccc(Br)c2)cs1	101%
O=C(CCNc1ccc(Cl)c(C(F)(F)F)c1)c1ccco1	76.2%
O=C(CCNc1cccc(Cl)c1)c1cccs1	84.5%
COc1ccc(C(=O)CCNc2ccc(F)cc2)cc1	103%
Cc1ccc(C(=O)CCNc2ccc(Br)cc2)o1	86.6%
O=C(COC(=O)c1ccc(O)cc1O)c1ccc2c(c1)OCO2	110%
O=C(CCN1CCC(c2cccs2)=N1)c1cccs1	117%

Compound	viability
C/C(=N\Nc1ccc(Cl)cc1)c1c(O)cc(C)oc1=O	102%
CSc1ccc(N=Nc2c(C)[nH]n(C)c2=O)cc1	97%
Cc1ccc(N=Nc2c(C)[nH]n(C(N)=S)c2=O)cc1	85.3%
Cn1nnnc1N=N/C(=N/Nc1ccccc1)c1ccccc1	80.9%
CC(NC(=O)c1cc2ccccc2oc1=O)c1ccccc1 (centres undefined)	98.7%
CCCCOC(=O)c1ccc(NC(=O)C2CCCO2)cc1 (centres undefined)	85.9%
Cc1cccc(OCC(=O)NNC(=O)c2cc3ccccc3oc2=O)c1	104%
O=C(COc1ccc2ccccc2c1)N/N=C/c1ccccn1	103%
O=C(COC(=O)CCC(=O)c1ccc(F)cc1)Nc1ccccc1	101%
CC(=O)OCCN(C)c1cc(SC(C)C)c2nonc2c1[N+](=O)[O-]	101%
CC(=O)OCCNc1cc(SCc2ccco2)c2nonc2c1[N+](=O)[O-]	98.7%
C/C(Cn1nnc([N+](=O)[O-])n1)=N\NC(=O)c1ccncc1	93.6%
Cc1nc(-c2ccc(C(F)(F)F)cc2)sc1C(=O)NN	100%
Cc1cc(Cl)ccc1NNC(=O)c1cccs1	110%
COC(=O)COc1ccc2c(=O)c(-c3ccccc3OC)coc2c1	103%
Cc1ccnc(NC(=O)c2cc3ccccc3o2)c1	79.7%
Cc1n[nH]c(C)c1CCOc1ccc(C(C)C)cc1	84%
COc1cc(OC)cc(-c2nc3ccccc3c(=O)o2)c1	100%
CCCOC(=O)c1ccc(NC(=O)C2C3C=CC(O3)C2C(=O)O)cc1 (centres undefined)	104%
CC(=O)CCC1CC(c2ccc(Cl)cc2)=NO1 (centres undefined)	110%
CCCCCCNC(=O)c1ccc(Br)o1	91.2%
C=CC[n+]1ccn(-c2nc3ccccc3nc2[N-]S(=O)(=O)c2cccs2)c1	91.2%
Cc1cc(C)c2sc(NC(=O)C3=COCCO3)nc2c1	95.5%

Reference: PubChem BioAssay AID492998 (Southern Research Specialized Biocontainment Screening …, 2010)
